Results filed as inconclusive are left out. The source made the active and inactive calls. Calls follow the shape of the dose curve; as a rule, active = well fitted inhibition curve with a large enough effect; inconclusive = small, poorly fitted or top-dose-only effect; inactive = no such curve, though single readings can be large or run the other way.
Assay: qHTS for Inhibitors of the Aldehyde Dehydrogenase Family (ALDH1A2, ALDH1A3, ALDH2, ALDH3A1) (AID 2061307); also: nearly all actives have a fitted effect of over 50% in size
Conditions: ALDH inhibition qHTS; series mostly up to 50.3 µM

Potency, inactive:
Cc1ccccc1OCC(O)Cn1c(NCc2ccccc2)nc2c1c(=O)n(C)c(=O)n2C (stereo not drawn)
Cc1cccc(NC(=O)CSCC(=O)Nc2ccc(F)cc2)c1
O=C1CN(S(=O)(=O)c2cccc(C(=O)Nc3ccc(OC(F)(F)F)cc3)c2)CCN1
